Screens from PubChem BioAssay.
SARS PLpro yeast: blocks SARS-CoV papain-like protease in a yeast assay. S. cerevisiae expressing SARS-CoV PLpro, growth rescue. Potency, µM (highest dose often 32.9 µM), without a hit: at the highest dose activity, positive = growth rescue, actives largely listed as activators. 330,000 compounds, 0.19% hits; calls by dose curve; further: 0% is about no effect; nearly all actives have a fitted effect of over 55% in size
Sm TGR block: blocks Schistosoma mansoni thioredoxin glutathione reductase. Q962Y6. purified TGR, DTNB reduction, TNB absorbance 405 nm. Potency, µM (doses to about 114 µM), without a hit: top-dose activity change, negative = inhibition, most hits filed as inhibitors. 360,000 compounds, 3% hits. AID 485364; active means well fitted inhibition curve with a large enough effect; inconclusive means small, poorly fitted or top-dose-only effect; inactive means no such curve, though single readings can be large or run the other way; further: on the % scale 0 is the no-effect control and ±100 the full control effect; nearly all actives have a fitted effect of over 60% in size
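First, TGR (20 nM dispensed) and NADPH were mixed with compound. Second, a 15 min room-temperature incubation followed. Third, further NADPH and then DTNB were added to start the reaction. Finally, TNB absorbance was monitored kinetically.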
Active calls of the source: *; u = inconclusive; x = not tested or not shown; [ ] = another dose, or the depositor's remark. Compounds with a hit are over-represented: about 3% of the library has one in this group of screens. Potency means the concentration at half of the fitted maximal effect.

SMILES | SARS PLpro yeast | Sm TGR block
COc1cc(C2NC(=S)NC3=C2CCc2ccccc23)cc(OC)c1OC (centres undefined) | 5% | 4%
COc1cccc(CNC(=O)c2[nH]c3cc(C)ccc3c2Sc2ccccc2)c1 | x | 2%
CCOCCc1nn2c(=O)cc(COC(=O)c3cccc(C)c3)nc2s1 | x | -1%
COc1cc(NC(=S)NCc2cccnc2)cc(OC)c1OC | 0% | u
Nc1cc(Cl)ccc1N1CCCCCC1 | 0% | 6.3µM*
CC(=O)c1cccc(S(=O)(=O)NCCc2csc3nc(-c4ccc(F)cc4)nn23)c1 | x | 2%
Cc1ccc(C)c(N2CCN(S(=O)(=O)c3ccc(C(=O)N(C)C)s3)CC2)c1 | x | 5%
O=c1cc(CO)oc(C(Nc2ccccn2)c2ccc(F)cc2)c1O (centres undefined) | -1% | 2.5µM*
O=C1CC(N2CCC(c3nc4ccccc4[nH]3)CC2)C(=O)N1c1ccccc1F (centres undefined) | -6% | 32µM*
O=C(N/N=C/c1ccc([N+](=O)[O-])o1)C(O)c1ccccc1 (centres undefined) | 0% | 45µM*
CC(=O)Nc1ccc(NC(=O)C(Cc2ccccc2)N2Cc3ccccc3C2=O)cc1 (centres undefined) | x | 3%
[O-][n+]1onc2c1CCC(=N/O)/C2=N\Nc1ccccc1 | 2% | 18µM*
COc1ccc(S[C@@H](CCN2CC[C@H](C)CCC2=O)c2ccccc2)cc1 | -1% | 40µM*
COC(=O)C1=C(C)N(Cc2ccccc2)C(=O)N[C@H]1c1cccc(C(F)(F)F)c1 | -3% | -1%
COc1ccccc1-c1ccc(/C=C2\C=CC(=O)O2)o1 | -3% | 14µM*
O=C(N=C1SCC(=O)N1c1ccccc1Cl)c1ccco1 | -5% | 4%
COCCNC(=S)Nc1ccc([N+](=O)[O-])cc1C | 0% | u
Cc1ccc(S(=O)(=O)Nc2ccc(O)c(Sc3ncn[nH]3)c2)cc1 | 0% | x
Cc1ccc(O)c(/C=N/NC(=O)C2=NNC(c3ccccc3)(c3ccccc3)C2)c1 | 6.3µM* | u
Cc1cc(-n2ccnc(NCCc3ccc(S(N)(=O)=O)cc3)c2=O)ccc1Br | x | -3%
O=C(N1CCOCC1)n1nnc2ccccc21 | -10% | 26%
Cc1ccc(-c2c(C(=O)Nc3ccc(F)c(F)c3)oc(=O)c3ccccc23)cc1 | x | 2%
CCOC(=O)CNC(c1ccccc1)c1cc(Br)ccc1NC(=O)c1ccc(Cl)cc1 (centres undefined) | x | 1%
CCOc1cc(CNC(=O)C2CCN(c3nc4ccccc4[nH]3)CC2)cc(OCC)c1OCC | x | -10%
CN(C)c1ccc(NC(=O)C2(c3cccs3)CCOCC2)cc1 | x | -9%
SMILES | SARS PLpro yeast | Sm TGR block
COc1ccccc1CNC(=O)CN1C(=O)CCc2cc(S(=O)(=O)N3CCCCC3)ccc21 | x | -7%
O=C(CCN1CCc2ccccc2C1)c1ccc2c(c1)OCCO2 | -36% | 0.28µM*
N#CCCN(C(=O)CCl)c1cccc(Cl)c1 | 0% | 7.1µM*
CNC(=O)Oc1ccc(-c2cn3cc(Cl)ccc3n2)cc1 | 8% | 35µM*
O=C(NCc1ccccc1Cl)c1ccc2c(c1)NC(=O)C(CS(=O)(=O)Cc1ccc(Cl)cc1)N2 (centres undefined) | x | -19%
Cc1cccc(NC(c2ccc(O)cc2)c2ccc3ccc(C)nc3c2O)n1 (centres undefined) | -2% | 0.35µM*
CC(C)(C)c1cc(=O)n(-c2ccccc2)[nH]1 | -82% | -17%
COc1cc(O)ccc1-c1nc2ccc(Br)cn2c1Nc1ccccc1C | x | -36%
CCOC(=O)c1ccc(NC(=S)NC(=O)c2cncc(Br)c2)cc1 | 1% | u
Cc1cc(SCC(=O)c2ccc(O)c(O)c2)nc2ccccc12 | -2% | 2.8µM*
Nc1nnc(-c2ccco2)s1 | -7% | 27%
COc1cc(CN2CCC(C(=O)N3CCN(c4ccccc4F)CC3)CC2)cc(OC)c1O | 7% | u
CCN(CC)CCCNC(=O)c1oc2c(c1C)-c1nn(Cc3ccc(Cl)cc3)cc1CC2 | x | 5%
COCCCNC(=O)C(Cc1ccccc1)NS(=O)(=O)c1ccc2c(c1)c(=O)n(C)c(=O)n2C (centres undefined) | 6% | 0%
COc1ccc(-c2noc(-c3cc(C(C)C)[nH]n3)n2)cc1 | x | 1%
CCN1CCN(C(c2cccc(OC)c2)c2sc3nc(C)nn3c2O)CC1 (centres undefined) | -2% | 0%
OCCN(CC#CC(O)(c1ccccc1)c1ccccc1)CCO | -1% | 40µM*
Cc1cccc(N2CC(C(=O)O)CC2=O)c1 (centres undefined) | 2% | -2%
Cn1c(=O)c2cc(S(=O)(=O)NC(Cc3ccccc3)C(=O)NCc3ccco3)ccc2n(C)c1=O (centres undefined) | 10% | 40µM*
Cn1cc(C(C[N+](=O)[O-])c2ccccc2)c2ccccc21 (centres undefined) | -8% | -31%
O=C(CC1C(=O)NCCN1Cc1ccoc1)NCc1cccc(OC(F)(F)F)c1 (centres undefined) | -1% | 25µM*
CCc1sc(Nc2cccc(C)c2C)nc1-c1cc2cccc(OC)c2oc1=O | x | 7%
COc1ccc2c(c1)c(C(O)CN1CCN(Cc3ccc4c(c3)OCO4)CC1)c(C)n2C (centres undefined) | -43% | 25µM*
COc1ccc(Br)cc1CNC(=O)Cn1c(=O)c2cccn2c2ccc(F)cc21 | x | -5%
CCS(=O)(=O)c1cccc(C(=O)N2CCN(c3nc4c(C)ccc(Cl)c4s3)CC2)c1 | x | -1%
SMILES | SARS PLpro yeast | Sm TGR block
CCN(CC)S(=O)(=O)c1ccc2c(c1)nc(CN(C)C(=O)Nc1ccc(C)c(F)c1)n2C | x | -4%
C=C1C(=O)[C@@]23[C@H](O)C[C@@H]4C(C)(C)CC[C@H](O)[C@@]4(C)[C@@H]2CC[C@@H]1[C@H]3O | -5% | 20µM*
COc1ccccc1N1CCN(C(=O)c2ccc(CS(=O)(=O)c3ccccc3OC)o2)CC1 | 5% | 28µM*
CCSc1nnc(NC(=O)C(C)(C)C)s1 | -4% | 5%
CCOC(=O)c1c(NC(=O)CSc2ccccc2C(=O)O)sc(C)c1C | 0% | -11%
CC(=O)Nc1cccc(C(=O)/C=C/c2ccc(/C=C/C(=O)c3cccc(NC(C)=O)c3)cc2)c1 | -4% | -4%
CCN(C(=O)CSc1nc(C)nc2sc(C)c(C)c12)c1ccc(F)cc1 | -4% | -8%
CCOC(=O)c1cc(-c2ccc(Cl)cc2)nc2c1c(C)nn2CCC#N | -1% | 8%
CC(C)=CCC1=C(OCC(=O)O)C(=O)c2ccccc2C1=O | -2% | 10µM*
O=C(NC(c1ccccc1)c1ccccc1)c1ccc(Br)o1 | 9% | -2%
Cc1ccc(CNC(=O)Cn2c(=O)cc(-c3ccccc3)c3c(C)nn(C)c32)cc1 | x | 9%
Cc1cccc(NC(=S)NCCc2ccccc2)c1C | -7% | -3%
CC(/C=N/n1c(-c2ccc(Cl)cc2)n[nH]c1=S)=C\c1ccco1 | -15% | -18%
C=CC#CC[N+]1(CC#Cc2ccccc2)CCOCC1 | -12% | 40µM*
COc1ccc(C(C)=O)cc1COc1ccc([N+](=O)[O-])c(C)c1 | -1% | u
